Assay results from PubChem BioAssay AID2284182 (EPA ToxCast).
Inconclusive results are not listed. Calls of active or inactive are those of the source. How the source made its calls: active means hit-call score of the fitted dose curve at least 0.9, where 1 is the maximum; inconclusive means response in the unintended direction; inactive means score below 0.9.

molecular target: human Serotonin Receptor 5-HT7 Agonism, HTR7 (gene 3363) (UniProt P34969); test: ERF_FR_GPCR_hHTR7: Eurofins (ERF) G Protein-Coupled Receptor (GPCR) Radioligand Binding LeadHunter Assay for human Serotonin Receptor 5-HT7 Agonism
Sequence (P34969 whole entry, looked up): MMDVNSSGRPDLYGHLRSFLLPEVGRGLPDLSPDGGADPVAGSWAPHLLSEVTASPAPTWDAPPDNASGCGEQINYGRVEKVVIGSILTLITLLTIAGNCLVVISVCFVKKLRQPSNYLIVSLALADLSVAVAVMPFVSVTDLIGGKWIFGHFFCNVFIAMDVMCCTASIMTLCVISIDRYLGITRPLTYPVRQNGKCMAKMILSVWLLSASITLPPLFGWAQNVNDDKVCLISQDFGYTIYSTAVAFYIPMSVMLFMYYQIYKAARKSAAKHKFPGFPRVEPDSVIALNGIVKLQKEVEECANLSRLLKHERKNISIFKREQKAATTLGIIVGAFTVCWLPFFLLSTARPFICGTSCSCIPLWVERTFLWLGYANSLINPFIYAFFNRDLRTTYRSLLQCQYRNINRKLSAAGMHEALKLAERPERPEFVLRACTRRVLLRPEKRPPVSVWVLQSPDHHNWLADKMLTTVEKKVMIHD
Method: ERF_FR_GPCR_hHTR7 is a biochemical, single-readout assay that uses extracted gene-proteins in a cell-free assay. Measurements were taken 2 hour after chemical dosing in a 96-well plate. See 5-HT7 Human Serotonin GPCR Binding (Agonist Radioligand) Assay, Cerep.ERF_FR_GPCR_hHTR7 is an assay component calculated from the ERF_FR_GPCR_hHTR7 assay. It is designed to measure radioligand binding using a type of binding reporter as detected by scintillation counting with radiometry technology.Data from the assay component ERF_FR_GPCR_hHTR7 was analyzed at the assay endpoint, ERF_FR_GPCR_hHTR7, in the positive analysis fitting direction relative to DMSO as the negative control and baseline of activity. Using a type of binding reporter, gain-of-signal activity can be used to understand changes in binding as they relate to gene HTR7. To generalize the intended target to other relatable targets, this assay endpoint is annotated to the gpcr intended target family, where the subfamily is serotonin.
Human cells are incubated for 120 minutes at room tempreture with [3H]LSD ligand (2.3 nM) and serotonin as control inhibitor. Test Sample Requirements: Minimum for 1) Screen: 60 ul of 10 mM stock -OR- 1 mg (pre-weighed) for 10 uM final testing. 2) Dose Response: 90 ul of 10 mM stock -OR- 1 mg (pre-weighed) for a top concentration at 10 uM.

Q: O=C(/C=C/c1ccc(O)cc1)CC(=O)/C=C/c1ccc(O)cc1 was tested. Which AC50 did it give?
A: 1750 nM (active)
